IL-1B inflam inh – inhibitors of inflammasome signaling (IL-1 beta secretion) | THP-1 LPS/ATP IL-1B secretion, AlphaLISA, 16 h; stronger effect = lower value | activity change, % at 57.5 µM | 360,000 compounds, 4.7% hits | AID 743279; in the data active = activity change below about -50%; inconclusive = mostly about -30% to -49%
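THP-1 cells pretreated 1 hr with compounds (up to 57.5 uM final), then stimulated with LPS (250 ng/mL final) plus ATP (1.25 mM final); secreted IL-1B measured by AlphaLISA after 16 hr, decreased signal indicating inhibition.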
TDP1 cell CPT – growth inhibition of DT40 Tdp1-/-;hTDP1 cells with camptothecin (screen for TDP1 inhibitors) | chicken DT40 Tdp1-/-;hTDP1 cells + 20 nM CPT, ATP luminescence, 48 h | Potency, µM (series often up to 46.2 µM), without a hit: at the top dose activity change, negative = growth inhibition, usual class: inhibitors | 420,000 compounds, 12% hits | AID 686979; note: potency is the fitted concentration of half-maximal effect; nearly all actives have a fitted effect of over 55% in size
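Chicken DT40 Tdp1-/- cells stably complemented with human TDP1 were seeded at 400 cells/well in medium containing 20 nM camptothecin, exposed to pin-transferred compounds, and grown at 37 °C for at least 48 hr. Viability was read as ATP luminescence.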
DT40 TDP1 no CPT – qHTS for Inhibitors of human tyrosyl-DNA phosphodiesterase 1 (TDP1): qHTS in cells in absence of CPT. DT40 Tdp1-/- hTDP1 cells, no CPT, ATP luminescence, 48 h. Potency, µM (top dose mostly 46.2 µM), without a hit: top-dose activity change, negative = growth inhibition, hits mostly inhibitors. 420,000 compounds, 15% hits. AID 686978, 2013; note: potency is the fitted concentration of half-maximal effect; nearly all actives have a fitted effect of over 55% in size
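DT40 Tdp1-/-;hTDP1 cells, no CPT (DMSO vehicle only), 400 cells/well; compounds pin-transferred; ≥48 hr, 37 °C; CellTiter-Glo 30 min RT dark, luminescence read.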
HT1080-NT tox – kills 2HG-producing HT-1080-NT fibrosarcoma cells. Potency, µM (titrated, usually from 46.1 µM), without a hit: top-dose activity, negative = less viability, usual class: cytotoxic. HT-1080-NT fibrosarcoma viability, CellTiter-Glo ATP luminescence, 48 h. 360,000 compounds, 1.6% hits;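 note: NT is the 2HG producing partner of a matched IDH1 knockdown line; potency is the fitted concentration of half-maximal effect; 0% = DMSO-treated cells and -100% = media-only wells without cells; nearly all actives have a fitted effect of over 55% in size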
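750 cells/well, RPMI + 5% FBS; 2 h settle, compound pin-transfer, 48 h at 37 degrees C. CellTiter-Glo 10 min RT, luminescence. Normalized to DMSO and media-only wells.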
HT1080 IDH1KD tx – HT-1080 IDH1 knockdown cell toxicity (counter line). HT-1080 IDH1 knockdown viability, ATP luminescence, 48 h. 360,000 compounds, 2% hits. AID 686971. Potency, µM (highest dose often 46.1 µM), for inactives: at the top dose activity, negative = toxicity, hits mostly cytotoxic;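 note: potency is the fitted concentration of half-maximal effect; 0% = DMSO wells and -100% = cell-free medium wells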
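After a 2 h attachment period, IDH1KD HT-1080 cells took pin-transferred compound for 48 h at 37 °C; ATP-based luminescence after 10 min room-temperature reagent incubation reported viability.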
* = called active by the depositor; ? = inconclusive; · = not tested or not shown; [ ] = remark or other dose. Hits are enriched below; roughly 19% of the tested compounds scored in any of these assays. Unless noted, calls come from the whole dose curve; as a rule, active = well fitted curve in the direction sought with a large enough effect; inconclusive = small, poorly fitted or top-dose-only effect, or another doubt; inactive = no such curve, though single readings can be large; an effect the other way counts as inactive or inconclusive. Unless noted, % is set by controls: 0 for no effect and ±100 for the full control effect.

SMILES	IL-1B inflam inh	TDP1 cell CPT	DT40 TDP1 no CPT	HT1080-NT tox	HT1080 IDH1KD tx
CCOC(=O)/C(C#N)=C/c1c(N2CCN(c3ccccc3)CC2)nc2ccccn2c1=O	32	?	-10%	2%	25%
NC(=O)[C@@H]1CCCN1Cc1c(C(=O)N2CCc3ccccc3C2)nc2ccc(Cl)cn12	40	-17%	26%	8%	2%
COc1ccc(OC)c(NC(=O)c2cc3c(=O)n4cccc(C)c4nc3n2C)c1	·	10µM*	9.2µM*	·	·
COc1ccnc(Oc2ccccc2)c1C(=O)N/C=N/OCc1ccc(F)cc1Cl	?	?	?	?	16µM*
COc1ccc(-c2onc(C)c2-c2cscn2)c(O)c1	15	6%	-1%	9%	5%
CCCCC[C@H](O)/C=C/[C@@H]1[C@@H](C/C=C\CCCC(=O)O)[C@@H](O)C[C@@H]1O	·	31%[4.12 µM]	6%[4.12 µM]	·	·
COc1ccc([C@H]2CC(=O)C[C@@H](CCn3cc(-c4ccccn4)nn3)O2)cc1	22	-15%	-26%	0%	12%
COc1ccc2c(c1)OC(C)CN(CCNC(=O)c1ccc(-n3cccn3)cc1)C2 (centres undefined)	·	6%[9.04 µM]	-19%	·	·
O=C(Nc1ccccc1)N1CCCC2(CCN(C(=O)c3csnn3)CC2)C1	·	14%	-1%	·	·
CCc1cnc2c(c1SCc1c(F)cccc1Cl)c(=O)n(C)c(=O)n2C	·	15µM*	26µM*	·	·
COc1ccc(C)cc1Nc1n[n+](C)c(-c2ccc(O)cc2O)s1	18	-13%	-23%	13%	12%
COc1ccc(-c2nc3ccc(Cl)cn3c2Cc2ccccc2C(F)(F)F)cc1OC	?	18µM*	16µM*	?	-28%
CSCCC(NS(=O)(=O)c1ccc2c(c1)OCCO2)C(=O)N(C)Cc1ccc(C)cc1 (centres undefined)	7	?	15µM*	0%	5%
Cc1ccc(-c2nn(-c3ccccc3)cc2C=O)o1	-16	?	?	?	18µM*
Cc1cc2nc(N=C(N)N)nc(C)c2cc1C	-78*	15µM*	8.2µM*	-22%	0%
COc1cccc(CNC(=O)C2CCCN(c3nn4c(=O)cc(C)nc4s3)C2)c1 (centres undefined)	-8	3%	-4%	6%	10%
COc1ccc(Oc2ccc3c(C(F)(F)F)cc(C(F)(F)F)nc3n2)cc1	-3	-24%	-2%	-20%	3%
CCN(c1ccccc1)S(=O)(=O)c1ccc(C(=O)Nc2cccc(NC(C)=O)c2)cc1	0	?	-21%	-5%	-6%
O=C(Nc1ccc(Cl)cc1)c1ccc2c(c1)N(Cc1ccccc1)C(=O)c1ccccc1S2(=O)=O	·	16µM*	23µM*	·	·
COC(=O)c1cccc(C23CC4(C2)[C@H](CN(Cc2ccc(C(F)(F)F)cc2)[C@@H]4c2ccccc2)C3c2ccccc2)c1 (some centres undefined)	39	29µM*	16µM*	-5%	-18%
O=[N+]([O-])c1ccc(N=Nc2ccc(O)cc2O)cc1	-92*	?	-6%	18µM*	5.8µM*
Cc1cc(F)ccc1-c1cc(C(=O)NCc2cccs2)[nH]n1	-29	-37%	?	4%	-1%
CC(C)c1ccc(S(=O)(=O)N2CCN(CC(O)CN3CCOCC3)CC2)cc1 (centres undefined)	0	-23%	-1%	6%[9.24 µM]	3%
CCOc1cc(CN2CCN(c3cccc(C(F)(F)F)c3)CC2)ccc1OC	-56*	?	16µM*	-7%	8%
CCOc1cc(/C=N/O)ccc1OS(=O)(=O)c1ccc(C)cc1	2	-27%	?	-22%	-21%
COc1ccc(-c2nc3ccc(Br)cn3c2Cc2cccc(Cl)c2)cc1OC	?	?	21µM*	?	?
